Screens: PubChem BioAssay, National Center for Advancing Translational Sciences (NCATS)
Hits are enriched below; roughly 2.8% of the tested compounds scored in any of these assays.
POLH inh: blocks human DNA polymerase eta activity; Q9Y253; recombinant Pol eta, fluorescent DNA replication assay; Potency, µM (highest dose often 114 µM), for the others: at the highest dose activity change, negative = inhibition, most hits filed as inhibitors; 1.2% of 390,000 active; AID 588591; note: potency is the fitted concentration of half-maximal effect; % is set by controls: 0 for no effect and ±100 for the full control effect
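Pol eta (10 nM) was preincubated with compounds for 15 min at room temperature, after which fluorescent replication substrate (50 nM final) was added to start the reaction. Fluorescence was read kinetically at 0 and 10 min.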
Pol beta inh: inhibitors of human DNA polymerase beta; Potency, µM (titrated, usually from 114 µM), for the others: at the top dose activity change, negative = inhibition, actives largely listed as inhibitors; 1.3% of 340,000 active; Pol beta primer extension/strand displacement, fluorescence kinetic; P06746; note: potency is the fitted concentration of half-maximal effect; % is set by controls: 0 for no effect and ±100 for the full control effect
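10 nM enzyme + cpd, 15 min RT; start with substrate 50 nM final; read 0 min and after 10 min RT. Corrected, normalized data; 4-parameter Hill curve fit.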
PI4K2A inh: blocks human PI4K2A kinase activity; Q9BTU6; purified PI4K2A, ADP-Glo luminescence, 1 h; active compounds read low; activity change, negative = inhibition, % at 76.9 µM; 0.13% of 420,000 active; in the data active = activity change below about -50%; inconclusive = mostly about -30% to -49%;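 note: -100% = wells without enzyme as full effect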
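ADP-Glo luminescence measured ADP generated by PI4K2A enzyme (4 ug/mL before mixing) with 1.2 mM PI substrate (pre-mix) and 300 microM ATP (pre-mix). Tris pH7.5 buffer with MgCl2, Triton X-100; 1 h reaction at ambient temperature.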
POLK inh: inhibitors of human DNA polymerase kappa | Q9UBT6 | purified Pol kappa, fluorescent DNA synthesis assay, 10 min | Potency, µM (doses to about 107 µM), for inactives: top-dose activity, negative = inhibition, actives largely listed as inhibitors | 0.53% of 400,000 active; note: potency is the fitted concentration of half-maximal effect; % is set by controls: 0 for no effect and ±100 for the full control effect
Target sequence (Q9UBT6 whole entry, looked up): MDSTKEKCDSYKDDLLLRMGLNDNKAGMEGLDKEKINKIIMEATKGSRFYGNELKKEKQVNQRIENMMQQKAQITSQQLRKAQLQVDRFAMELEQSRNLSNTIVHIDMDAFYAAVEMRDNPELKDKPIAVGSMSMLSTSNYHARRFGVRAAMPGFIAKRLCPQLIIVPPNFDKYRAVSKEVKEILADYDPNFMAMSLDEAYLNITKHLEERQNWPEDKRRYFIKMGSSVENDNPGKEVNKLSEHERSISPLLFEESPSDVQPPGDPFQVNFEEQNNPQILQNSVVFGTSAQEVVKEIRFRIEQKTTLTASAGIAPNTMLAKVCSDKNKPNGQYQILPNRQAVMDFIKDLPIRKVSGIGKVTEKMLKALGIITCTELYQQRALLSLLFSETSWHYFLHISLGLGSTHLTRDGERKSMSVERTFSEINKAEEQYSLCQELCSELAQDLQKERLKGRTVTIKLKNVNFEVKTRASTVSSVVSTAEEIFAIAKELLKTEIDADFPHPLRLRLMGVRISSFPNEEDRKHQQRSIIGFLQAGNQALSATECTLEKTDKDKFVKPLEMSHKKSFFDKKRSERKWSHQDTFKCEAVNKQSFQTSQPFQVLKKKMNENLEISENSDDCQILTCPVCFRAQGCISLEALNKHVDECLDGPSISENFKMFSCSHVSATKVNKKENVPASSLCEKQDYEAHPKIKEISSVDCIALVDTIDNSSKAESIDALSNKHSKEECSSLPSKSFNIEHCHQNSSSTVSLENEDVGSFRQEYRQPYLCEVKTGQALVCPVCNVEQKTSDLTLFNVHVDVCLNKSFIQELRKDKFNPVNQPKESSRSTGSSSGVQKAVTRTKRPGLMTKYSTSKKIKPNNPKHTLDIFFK
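Enzyme at 10 nM met test compounds for 15 min at room temperature. Substrate addition (50 nM final) began the reaction, which was monitored by fluorescence at 0 and 10 min.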
Pol iota inh: blocks human DNA polymerase iota activity; Q9UNA4; Pol iota fluorescent replication assay, 10 min; Potency, µM (top dose mostly 115 µM), inactives show top-dose activity, negative = inhibition, most hits filed as inhibitors; 1% of 390,000 active; note: potency is the fitted concentration of half-maximal effect
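Pol iota at 10 nM preincubated 15 min with compounds at room temperature; reaction started with fluorescent substrate, 50 nM final. Fluorescence read kinetically at 0 and 10 min; buffer-only wells as negative control.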
PI5P4Ka inh: PI5P4K alpha (human) kinase inhibition. P48426. PI5P4Kalpha enzyme, ADP-Glo luminescence, 60 min; active compounds read low. max response, %. 1.2% of 330,000 active; active = max response of -50% or lower; inconclusive = between -30% and -50%; inactive = -30% or higher; note: value at the top dose of about 77 µM; % is set by controls: 0 for no effect and ±100 for the full control effect
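Human PI5P4Kalpha with substrate in 0.038 M HEPES pH 7.4, 0.28 mM EGTA, 0.1% CHAPS, 5% DMSO; reaction started with 5 microM ATP (final), 60 min at room temperature. ADP formed read by ADP-Glo luminescence.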
The depositor's hits bear a star; ? = inconclusive; / = no result given; [ ] = remark or other dose. Unless noted, calls come from the whole dose curve; as a rule, active = well fitted inhibition curve with a large enough effect; inconclusive = small, poorly fitted or top-dose-only effect, or another doubt; inactive = no such curve, though single readings can be large or run the other way.

SMILES	POLH inh	Pol beta inh	PI4K2A inh	POLK inh	Pol iota inh	PI5P4Ka inh
OCCCc1nc2n(n1)C(c1cccs1)C=C(c1ccccc1)N2 (stereo not drawn)	/	-16.0%	/	/	/	/
COC(=O)[C@@]12C[C@@H](CC(=O)N3CCOCC3)C(=O)N(Cc3cccc4ccccc34)C1=CCC(C)(C)C2	/	/	2.2	/	/	5.4
O=C(/C=C/c1ccco1)Nc1cc(Cl)ccc1C(=O)O	10µM*	22.4µM*	0.4	?	?	?
CC(C)(C)c1ccc(-c2nnc3n2N=C(c2ccc(Cl)cc2)CS3)cc1	/	/	1.6	/	/	/
CCCN(C(=O)c1ccc([N+](=O)[O-])c(C)c1)c1c(N)n(Cc2ccccc2)c(=O)[nH]c1=O	-11.4%	/	-2.9	5.4%	32.5%	6.0
CCn1nnnc1Sc1nc(C)nc2scc(-c3ccccc3)c12	/	/	/	6.7%	-19.8%	/
COc1cccc(/C=N/NC(=O)c2ccc(N3CCCC3=O)cc2)c1	-3.2%	25.1µM*	-2.4	?	?	0.2
COc1ccc(N(Cc2cccs2)C(=O)Nc2cccc(Cl)c2)cc1	-13.9%	?	1.9	-7.3%	?	/
Cc1ccc(OCC(=O)Nc2ccccc2C(=O)OCc2cc(=O)n3ccsc3n2)cc1	?	2.82µM*	-1.7	-14.2%[60.1 µM]	-18.4%	/
Cc1noc(C)c1C(=O)N1CCC[C@@]2(CCN(C(=O)NC(C)C)C2)C1	/	/	/	10.7%[60.1 µM]	/	/
COc1ccccc1CNC(=O)c1ccc(CS(=O)(=O)c2ccc(C)cc2)o1	44.7µM*	89.1µM*	-8.0	?	70.8µM*	-28.2
O=C(/C=C/c1ccc(Br)cc1)NC(=S)NNC(=O)c1ccco1	-5.9%	6.5%	-1.8	4.1%	6.1%	-52.3*
CC[N+]1(CC(=O)c2ccc(I)cc2)CCCCC1	/	/	/	-7.7%	5.1%	/
O=C(O)c1cc(O)ccc1O	-5.6%	/	-4.2	-18.9%	?	-1.7
NC(=O)c1cc[n+](CC2=C(C(=O)O)N3C(=O)[C@@H](NC(=O)[C@@H](c4ccccc4)S(=O)(=O)[O-])[C@H]3SC2)cc1	3.16µM*	10µM*	3.5	26.7µM*	14.1µM*	/
NC(=O)Nc1ccc(/C=C2\C=Cc3ccccc32)cc1	/	/	/	-10.5%	4.6%	/
CC(=O)Oc1ccc(C(=O)Nc2cccc(-c3nnc(-c4ccco4)o3)c2)cc1	-13.9%	20µM*	9.2	-15.3%	57.9%	-2.3
O=C(O)C1CC=CCC1C(=O)Nc1ccccc1 (stereo not drawn)	?	31.6µM*	1.9	-5.7%	10.4%	/
Cc1ccc2c(c1)ncc[n+]2CC(=O)c1ccc(Cl)cc1Cl	/	/	/	-7.6%	-25.4%	/
NC(=O)CC[C@@H]1NC(=O)[C@H](CO)NC(=O)c2cc([N+](=O)[O-])cc(I)c2OCC[C@@H](C(N)=O)NC1=O	-7.4%	-0.7%	-2.9	-17.3%	17.3%	-1.7
Cc1ccc(C(=O)Nc2nc3nc(-c4ccccc4)cc(=O)n3[nH]2)cc1	79.4µM*	11.6%	-1.5	6.8%	-2.2%	-11.7
O=C(NCc1ccccc1F)C1CCCN(S(=O)(=O)c2ccc(-n3cnnn3)cc2)C1 (stereo not drawn)	-2.0%	-23.1%	-4.0	-4.9%	25.6%	4.8
COC(=O)[C@@]12CCCCC=C1N(CCc1ccc(Cl)cc1)C(=O)[C@H]2CC(=O)NCc1cccc(C(F)(F)F)c1	/	/	-4.1	/	/	/
COc1cc(/C=C2/SC(=S)NC2=O)ccc1OS(=O)(=O)c1ccc(C)cc1	28.2µM*	35.5µM*	-2.6	-19.4%	?	-84.6*
CCCCCCc1cc2cc(-c3nnc(-c4cc(OC)c(OC)c(OC)c4)o3)c(=O)oc2cc1O	?	8.2%	5.6	-8.7%	6.4%	/
SMILES	POLH inh	Pol beta inh	PI4K2A inh	POLK inh	Pol iota inh	PI5P4Ka inh
CCN(CC)CCN(C(=O)c1ccco1)c1nc2cc(C)cc(C)c2s1	-3.7%	56.2µM*	5.8	-21.2%	-23.8%	/
N#Cc1c(NC(=O)c2ccccc2Cl)n(Cc2ccccc2)c2nc3ccccc3nc12	35.5µM*	70.8µM*	-50.3*	-17.3%	20µM*	-10.7
N=C1S/C(=C\c2cn[nH]c2-c2ccc(F)cc2)C(=O)N1c1ccccc1F	-9.2%	5.1%	0.5	-0.5%	124.4%	-69.8*
Cc1ccnc(NC(=O)c2ccc(OCC3CCCO3)cc2)c1 (stereo not drawn)	-4.0%	/	-62.8*	0.6%	-13.9%	?
O=C1CNC(=O)/C1=C\c1ccc(O)cc1	?	2.4%	-3.8	3.1%	-15.1%	-61.6*
OC[C@H]1O[C@@H](O[C@@H]2OC=C[C@H]3[C@H](O)[C@@H]4O[C@]4(CO)[C@@H]23)[C@H](O)[C@@H](O)[C@@H]1O	/	/	/	2.8%[60.1 µM]	/	/
Cc1cc(-c2csc(NCc3ccccc3)n2)c(C)n1C	-15.5%	27.6%	?	-11.1%	48.4%	-54.7*
CC(=O)Nc1ccc(-c2cc(N)n(-c3ccccc3)n2)cc1	-8.5%	0.6%	-20.6	3.3%	48.4%	-15.4
Cc1ccc(-c2n[nH]c(=S)n2/N=C/c2c(C)[nH]n(-c3ccccc3)c2=O)cc1	-19.0%	1.2%	-2.4	-4.6%	13.5%	-57.5*
COC(=O)c1c(NC(=O)/C=C/C(=O)O)sc(C)c1-c1ccc(C(C)C)cc1	79.4µM*	-5.0%	-16.4	-16.7%	21.5%	-6.8
O=C(COc1ccc(F)cc1)OCc1cc(=O)n2nc(-c3cccs3)sc2n1	-9.9%	?	-15.1	?	?	/
Cc1ccccc1-c1nn[nH]n1	1.5%	11.2%	-0.6	-12.4%	6.0%	/
O=C(NNC(=O)c1ccc(Br)s1)NC1CCCCC1	-9.6%	22.4µM*	-0.5	-16.4%	18.7%	-3.6
CC(=O)Nc1ccc(NC(=O)CSc2cn(CC(=O)N3CCOCC3)c3ccccc23)cc1	-5.1%	100µM*	-3.4	1.1%	0.2%	0.9
O=C1C(=O)c2ccccc2C(O)=C1CCCCl	?	30.0%	-14.3	-9.2%	14.1µM*	-0.4
Cc1ccc2c(c1)-c1onc(C(=O)N3CCN(c4cccc(C)c4C)CC3)c1CO2	1.5%	-7.9%	2.4	-5.8%	18.9%	/
Cc1cccc(Nc2nnc(SCC(=O)c3ccc(O)cc3O)s2)c1	-17.0%	1.0%	1.1	-7.4%	134.8%	-15.4
CN(C)c1ccc(/C=C/c2sc3ccccc3[n+]2Cc2ccccc2)cc1	/	/	/	?	79.4µM*	/
CN(C)c1ccc(/C=C/c2nc3ccccc3c(=O)n2-c2ccc(C(=O)O)cc2)cc1	25.1µM*	-0.6%	2.1	?	?	2.1
Cc1ccccc1NC(=O)c1c(C)[nH]c(=S)c(C#N)c1-c1ccco1	-9.2%	-26.8%	-8.3	-8.1%	?	-63.2*
COC(=O)/C=C/C(C)=C/C=C/C(C)=C/C=C/C=C(C)/C=C/C=C(C)/C=C/C(=O)O	/	/	/	31.6µM*	/	/
Nc1ncnc2c1ncn2[C@@H]1O[C@H](COP(=O)(O)OP(=O)(O)CP(=O)(O)O)[C@@H](O)[C@H]1O	/	/	/	3.5%[19.4 µM]	/	/
CCNS(=O)(=O)c1ccc2nc(NC(=O)c3cccnc3)sc2c1	-9.8%	-0.3%	1.6	-10.6%	8.5%	-25.6
CC(C)C(=O)Nc1ccc(-c2nnc(-c3ccccc3)o2)cc1	1.3%	44.7µM*	-3.9	3.8%	10.0%	1.5
